Data as given in PubChem BioAssay (NCATS).
Results filed as inconclusive are left out. Where a call stands in place of a potency, no number is given. Active and inactive are the calls of the source. The call rests on the fitted dose curve; in most records, active means well fitted inhibition curve with a large enough effect; inconclusive means small, poorly fitted or top-dose-only effect; inactive means flat fitted curve, though single readings scatter. Positions of bridges follow the written chain, without caps; N, C: chain ends. Non-standard residues stand in square brackets, D forms with d. Residues, ends and D or L forms follow the SMILES beside them. ξ: configuration not given here. *: point of attachment. Octanoyl(6-Me) = CCC(C)CCCCC(=O)*; ξThr(3R) = C[C@@H](O)C(N)C(=O)O; dDab = NCC[C@@H](N)C(=O)O; Dab = NCC[C@H](N)C(=O)O

Test system: Zika virus NS2B-NS3 protease
Experiment: Primary screen GU AMC qHTS for Zika virus inhibitors (AID 1347154); further: nearly all actives have a fitted effect of over 70% in size
Details: Zika NS2B-NS3 unlinked protease, AMC fluorogenic substrate; series mostly up to 54.1 µM
In short: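 Unlinked Zika NS2B hydrophilic domain–NS3 protease complex at 25 nM in 10 mM Tris-HCl pH 8.0, 0.01% Tween 20, with an AMC peptide substrate. Fluorescence change (340/450 nm) over 15 min at room temperature, normalized to controls, fitted to 4-parameter Hill.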

SMILES	Potency
C=C1C[C@@]2(O)O[C@@]3(C[C@H]2C(C)C)[C@H](C)CC[C@H]13	inactive
O=C1c2cccc(O)c2C(=O)c2c(O)cc(CO)cc21	inactive
CNC(=O)Nc1ccc(-c2nc(N3CC4CCC(C3)O4)c3cnn(C4CCC5(CC4)OCCO5)c3n2)cc1	inactive
O=C(C[C@@H]1CC=CCCC(=O)O[C@H](c2ccccc2)CNC1=O)NCc1ccc(Cl)cc1	inactive
Cc1ccc2nc(NCCN)c3ncc(C)n3c2c1	inactive
O=C1NC(O)CCN1[C@@H]1O[C@H](CO)[C@H](O)[C@H]1O (stereo partly specified)	inactive
CN(N=O)C(=O)N[C@H]1C(O)OC(CO)[C@@H](O)[C@H]1O (stereo partly specified)	inactive
C#C[C@]1(O)CC[C@@H]2[C@@H]3CCc4cc(O)ccc4[C@H]3CC[C@@]21C	inactive
CNC(=O)c1ccc(Nc2cc(Nc3ccccc3S(=O)(=O)C(C)C)c3cc[nH]c3n2)nc1	inactive
COC1=C(OC)C(=O)C(CC=C(C)CCC=C(C)CCC=C(C)CCC=C(C)CCC=C(C)CCC=C(C)CCC=C(C)CCC=C(C)CCC=C(C)CCC=C(C)C)=C(C)C1=O	inactive
CCC(C)CCCCC(=O)N[C@@H](CCN)C(=O)NC(C(=O)N[C@H](CCN)C(=O)N[C@@H]1CCNC(=O)C([C@@H](C)O)NC(=O)[C@@H](CCN)NC(=O)[C@@H](CCN)NC(=O)[C@@H](CC(C)C)NC(=O)[C@H](Cc2ccccc2)NC(=O)[C@H](CCN)NC1=O)[C@@H](C)O (stereo partly drawn) ({Octanoyl(6-Me)}-[Dab][ξThr(3R)][dDab][dDab][Dab]F[dL][dDab][dDab][ξThr(3R)]; lactam 4-C)	inactive
